Source: the supplement of paper PMC12632987
The full ranking holds about 2,300 sequences; the median of “median log2 fold change of GCK-ALFA target abundance (FLAG IP / Myc IP barcode read proportion)” is about 0.095, and the lowest 2% start at about -0.47. The entries come from a sample that favours the lowest values as a whole.

B1: LC3A_28_1162 (protein)
chain: SAIEESIKAAFEELEKAIKEGKNGVITLKVPGDATEEDIERLIKALEEIAKKAEEHGINGILIDVDGGVKQEHIDRLAKAAEEIEKKYPKVTIIIALSDE
B2: LC3A_free_46_2347 (protein)
chain: YKAEIDIDLLAEDEETLKKAVEEIVEAAKKIAKKYNLKVNIEVEIEKLEDGSYYARIKITLEGETKEDVEAAVNELIDEIDKIAKKYNVAAIISYEIIKT
B3: LC3A_free_46_2352 (protein)
chain: VEAKIEIDLLADDKEKLEKAVEEIIKKIKEIAKKYGLEVEINYEISKLEDGSYYAKIEITLKGEDLEDVKKAVNELINEIEEIAEKYGVSAVISYEIEDV
B4: LC3A_free_0_2121 (protein)
chain: KKTVVELVVILDEKTSEEKAKEAYEELKEKAEELAEENGWEVEVKLDKVDGRHIITVTLTSDEPDIDKGLELERKLSEIAEEIAKKLGLDATIYSSVYLE
B5: LC3A_free_8_2531 (protein)
chain: NVQEMVDLALKELDKLEKIAVEKAKELGLSRTDILELELVIGSAKIDIIEASDKSVEEIYKLFKEELKEILEEAKKYGEELYKEVEKKAKEALKKMEEAK
B6: LC3A_28_1140 (protein)
chain: SALVEAAKAQIEADAEADKDEPEVLLRVTITSEMTVEQAREIMDHVEEVVEKLKDKEKIYIVVDATEPISQEVLDEIVERLEEIEKKYPNVSSIIALPED
B7: LC3A_28_1037 (protein)
chain: DELRRRAEEAVKEAEEQAKKGEEAVVTIKVGKLPTEEAKRIVREALERLIKISKKYGNVKISVVIDVDGDQELVDAIIDVAEEAEKKNPNLTVIIALSEE
B8: LC3A_23_605 (protein)
chain: MYKVEVIVDFIDKPEEAEKKVEELLKKVEELLKKHKDIVKDYEIKVTREALPDGTTYVEVEITIIIDGTKEEAEEIRNELESIASETLPNGVISSEVEEL

target: MAP1LC3A, Q9H492; experiment: median log2 fold change of GCK-ALFA target abundance (FLAG IP / Myc IP barcode read proportion) (log2 ratio); each designed protein is fused to an ALFA-tag nanobody in HEK293 cells to bring the named protein to FLAG-tagged glucokinase (GCK); Myc marks an untargeted standard; higher = target protein stabilised (more abundant); settings: target protein: 3xFLAG-MCP-GCK-ALFA reporter; HEK293 landing pad (RPLP)
Method: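 LABEL-seq trans screen in HEK293 landing-pad cells. Each de novo designed 100-aa effector handle, binding the indicated effector (E3 ligase, DUB or autophagy protein), is fused to a constant NbALFA target handle and induced with 2 ug/mL doxycycline. A FLAG-MCP-GCK-ALFA target and a Myc-MCP standard reporter were transfected, and after 48 h circRNA barcodes were recovered by anti-FLAG and anti-Myc IP and sequenced. The value is the median across barcodes (at least 3 per design) of log2(FLAG/Myc read-proportion ratio), with the two transfection replicates pooled. Negative values mean degradation and positive values mean stabilisation of the target.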

Row | Binder | median log2 fold change
1 | B1 | -0.0306
2 | B2 | -0.556
3 | B3 | 0.204
4 | B4 | 0.00278
5 | B5 | -0.0124
6 | B6 | -0.0164
7 | B7 | -0.36
8 | B8 | -0.868
